Several values for one entry are separate records, joined by “and”; a condition that tells them apart may be missing. Equal values may be shown once. Results filed as inconclusive are left out. Where a structure was tested more than once in an assay, its records may differ in their call. Activity calls are given as the source filed them. Unless noted, calls follow the shape of the dose curve; as a rule, active = well fitted curve in the direction sought with a large enough effect; inconclusive = small, poorly fitted or top-dose-only effect, or another doubt; inactive = no such curve, though single readings can be large; an effect the other way counts as inactive or inconclusive.
Legend:
PA-1 = assay: Primary qHTS to identify gynecologic anti-cancer compounds using libraries of approved drugs and bioactive compounds (AID 1345084); conditions: Gynecologic cancer cell panel viability, ATPlite luminescence, 48 h; series mostly up to 57.5 µM; also: % is scaled to controls: 0 for no effect and ±100 for the full control effect; nearly all actives have a fitted effect of over 55% in size
Summary of the method: (§1)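 ATP-based viability (ATPlite), 1,000 cells/well, 16 h pre-incubation, 48 h compound at 37 C, 5% CO2, 15 min RT before read.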

SKOV3 = assay: as above; conditions: Gynecologic cancer cell panel viability, ATPlite luminescence, 48 h; series mostly up to 57.5 µM
Summary of the method: as §1

Tov-21-G = assay: as above; conditions: Gynecologic cancer cell panel viability, ATPlite luminescence, 48 h; series mostly up to 57.5 µM
Summary of the method: as §1

Tov112D = assay: as above; conditions: Gynecologic cancer cell panel viability, ATPlite luminescence, 48 h; series mostly up to 57.5 µM
Summary of the method: as §1

[1] = Drug repurposing screens with cells derived from glioblastoma tumor samples (AID 1345199); conditions: GBM patient neurospheres viability, ATP luminescence, 48 h; also: nearly all actives have a fitted effect of over 40% in size; also: potency is read from the fitted curve at half-maximal effect; as to activity, negative = cell killing: % is scaled to controls: 0 for no effect and ±100 for the full control effect
Summary of the method: (§2)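 Four patient lines of CD133+ GBM neurospheres were screened at several concentrations; hits were retested in those lines plus three slower-growing GBM lines, using 48-hour treatment and ATP-based viability.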

astro = assay: as above; conditions: viability, ATP luminescence, 48 h; series mostly up to 45.9 µM
Summary of the method: as §2

[2] = molecular target: Nuclear receptor subfamily 1 group I member 2 (Rattus norvegicus) (UniProt Q9R1A7); assay: qHTS assay for small molecule activators of the rat pregnane X receptor (rPXR) signaling pathway (AID 651751; call rule not given here; also: 0% is about no effect); conditions: rPXR reporter cells, luciferase (One-Glo), 24 h
[3] = qHTS assay for small molecule activators of the human pregnane X receptor (PXR) signaling pathway (AID 720659; call rule not given here; also: 0% is about no effect)
[4] = at 45.9 µM (top of the series), tumour line B
[5] = at 45.9 µM (top of the series), tumour line D
[6] = at 46 µM (top of the series), tumour line A
[7] = at 91.6 µM (top of the series), tumour line B
[8] = at 91.6 µM (top of the series), tumour line D
[9] = at 21.2 µM (top of the series), tumour line B
[10] = at 21.2 µM (top of the series), tumour line D
[11] = at 21.3 µM (top of the series), tumour line A

Chain of Nuclear receptor subfamily 1 group I member 2 (Rattus norvegicus) (Q9R1A7 whole entry, looked up): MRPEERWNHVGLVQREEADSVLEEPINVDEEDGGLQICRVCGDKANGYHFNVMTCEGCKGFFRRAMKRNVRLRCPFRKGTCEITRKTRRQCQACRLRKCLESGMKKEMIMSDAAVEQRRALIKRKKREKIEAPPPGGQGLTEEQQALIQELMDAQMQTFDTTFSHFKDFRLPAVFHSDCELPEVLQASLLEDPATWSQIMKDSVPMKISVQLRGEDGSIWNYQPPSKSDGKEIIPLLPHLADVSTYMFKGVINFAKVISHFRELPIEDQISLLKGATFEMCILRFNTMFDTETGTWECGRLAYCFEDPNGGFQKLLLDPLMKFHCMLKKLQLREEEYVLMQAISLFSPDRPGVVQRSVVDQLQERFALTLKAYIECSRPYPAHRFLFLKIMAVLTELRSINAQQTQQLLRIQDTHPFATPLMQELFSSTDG

c1ccc(CN2CCNCC2)cc1
inactive: Potency (PA-1) | outcome (SKOV3) | Potency (Tov-21-G) | Potency (Tov112D) | activity, negative = cell killing ([1]; at 194 µM (top of the series), tumour line B) 7.52% | activity, negative = cell killing ([1]; at 194 µM (top of the series), tumour line D) -7.34% | Potency (astro)
active: Potency ([1]; tumour line A) 126 µM

C[C@H](N)C(=O)c1ccccc1
inactive: Potency (PA-1) | outcome (SKOV3) | Potency (Tov-21-G) | Potency (Tov112D) | activity, negative = cell killing [1, 4] -11.6% | activity, negative = cell killing [1, 5] -9.76% | activity, negative = cell killing ([1]; at 108 µM (top of the series), tumour line B) -16.2% | activity, negative = cell killing ([1]; at 108 µM (top of the series), tumour line D) -20.3% | Potency (astro)

CC(C)NC(C)C
inactive: Potency (PA-1) | outcome (SKOV3) | Potency (Tov-21-G) | Potency (Tov112D) | activity, negative = cell killing [1, 4] 6.4% | activity, negative = cell killing [1, 5] 4.87% | activity, negative = cell killing [1, 6] 1.87% | Potency (astro) | max response [2] 7.26% | outcome [3]

O=[N+]([O-])O[C@H]1CO[C@H]2[C@@H]1OC[C@H]2O[N+](=O)[O-]
inactive: Potency (PA-1) | outcome (SKOV3) | Potency (Tov-21-G) | Potency (Tov112D) | activity, negative = cell killing [1, 4] -6.92% | activity, negative = cell killing [1, 5] 3.62% | activity, negative = cell killing [1, 6] -13.3% | Potency (astro)

CCCCCCC(=O)CCCCCC/C=C/C[C@@H](O)[C@H](O)[C@@](N)(CO)C(=O)O
active: Potency ([1]; tumour line A) 35.5 µM
inactive: Potency (PA-1) | outcome (SKOV3) | Potency (Tov-21-G) | Potency (Tov112D) | activity, negative = cell killing [1, 4] -13.1% and -22.4% | activity, negative = cell killing [1, 5] -26.9% and -22.9%

COc1cccc(C(=O)CCN[C@@H](C)[C@H](O)c2ccccc2)c1
active: Potency ([1]; tumour line A) 28.2 µM | Potency ([1]; tumour line B) 22.4 µM | Potency ([1]; tumour line D) 22.4 µM
inactive: Potency (PA-1) | outcome (SKOV3) | Potency (Tov-21-G) | Potency (Tov112D)

CCOC(=O)CC(SP(=S)(OC)OC)C(=O)OCC (stereo unspecified)
inactive: Potency (PA-1) | outcome (SKOV3) | Potency (Tov-21-G) | Potency (Tov112D) | activity, negative = cell killing [1, 4] -14.8% | activity, negative = cell killing [1, 6] -27.3% | activity, negative = cell killing [1, 7] -2.57% | activity, negative = cell killing [1, 8] -14% | Potency (astro) | max response [2] -0.753% and 0.726% and 3.47% | outcome [3]

CCC(C)(C)c1ccc(O)cc1
inactive: Potency (PA-1) | outcome (SKOV3) | Potency (Tov-21-G) | Potency (Tov112D) | activity, negative = cell killing [1, 4] -7.41% | activity, negative = cell killing [1, 5] 13.4% | activity, negative = cell killing [1, 6] -14.1% | activity, negative = cell killing ([1]; at 46.1 µM (top of the series), tumour line C) -3.53% | Potency (astro) | max response [2] 1.88% and -0.811%

CN1CC[C@]23c4c5ccc(O)c4O[C@H]2[C@@H](O)CC[C@H]3[C@H]1C5
inactive: Potency (PA-1) | outcome (SKOV3) | Potency (Tov-21-G) | Potency (Tov112D) | activity, negative = cell killing ([1]; at 91.6 µM (top of the series), tumour line A) -29.5% | activity, negative = cell killing [1, 7] -3.58% | activity, negative = cell killing [1, 8] -23.6% | Potency (astro)

C[C@@H](N)[C@@H](O)c1ccccc1
inactive: Potency (PA-1) | outcome (SKOV3) | Potency (Tov-21-G) | Potency (Tov112D) | activity, negative = cell killing [1, 9] -14.5% | activity, negative = cell killing [1, 10] 16.2% | activity, negative = cell killing [1, 11] -20.6% | Potency (astro)

C#C[C@]1(O)CC[C@H]2[C@@H]3CCC4=CC(=O)CC[C@]4(C)[C@H]3CC[C@@]21C
inactive: Potency (PA-1) | outcome (SKOV3) | Potency (Tov-21-G) | Potency (Tov112D) | activity, negative = cell killing [1, 4] -23.4% and -19.6% | activity, negative = cell killing [1, 5] -13.1% and -15.3% | activity, negative = cell killing [1, 6] -19.9% | Potency (astro)

c1ccc2c(c1)sc1ccccc12
inactive: Potency (PA-1) | outcome (SKOV3) | Potency (Tov-21-G) | Potency (Tov112D) | activity, negative = cell killing [1, 4] -12.7% | activity, negative = cell killing [1, 5] -8% | activity, negative = cell killing [1, 6] -9.49% | Potency (astro)

CN1C(=O)NC(=O)C(C)(C2=CCCCC2)C1=O (stereo unspecified)
inactive: Potency (PA-1) | outcome (SKOV3) | Potency (Tov-21-G) | Potency (Tov112D) | activity, negative = cell killing [1, 4] 16.4% and -21.6% | activity, negative = cell killing [1, 5] 3.59% and 4.39% | activity, negative = cell killing [1, 6] 3.99% | Potency (astro)

CC(=O)NC1CCSC1=O (stereo unspecified)
inactive: Potency (PA-1) | outcome (SKOV3) | Potency (Tov-21-G) | Potency (Tov112D) | activity, negative = cell killing [1, 9] -5.98% | activity, negative = cell killing [1, 10] 7.84% | activity, negative = cell killing [1, 11] -12.3% | activity, negative = cell killing [1, 4] -16.4% | activity, negative = cell killing [1, 5] -12.7%

NC1=NC(=O)C(c2ccccc2)O1 (stereo unspecified)
inactive: Potency (PA-1) | outcome (SKOV3) | Potency (Tov-21-G) | Potency (Tov112D) | activity, negative = cell killing [1, 4] -0.343% | activity, negative = cell killing [1, 5] -7.44% | activity, negative = cell killing [1, 6] -19.1% | Potency (astro)

NC(=O)CS(=O)C(c1ccccc1)c1ccccc1 (stereo unspecified)
inactive: Potency (PA-1) | outcome (SKOV3) | Potency (Tov-21-G) | Potency (Tov112D) | activity, negative = cell killing [1, 4] -12.2% | activity, negative = cell killing [1, 5] -18.4% | activity, negative = cell killing [1, 6] -9.02% | Potency (astro)

CCC1(c2ccccc2)C(=O)N(COC)C(=O)N(COC)C1=O
inactive: Potency (PA-1) | outcome (SKOV3) | Potency (Tov-21-G) | Potency (Tov112D) | activity, negative = cell killing [1, 4] -7.62% | activity, negative = cell killing [1, 5] 2.45% | activity, negative = cell killing [1, 6] -19.3% | Potency (astro)

O=c1[nH]oc2c1CCNC2
inactive: Potency (PA-1) | outcome (SKOV3) | Potency (Tov-21-G) | Potency (Tov112D) | activity, negative = cell killing [1, 4] -19.5% | activity, negative = cell killing [1, 5] -5.63% | activity, negative = cell killing [1, 6] -27.4% | Potency (astro)

Cc1ncsc1CCCl
inactive: Potency (PA-1) | outcome (SKOV3) | Potency (Tov-21-G) | Potency (Tov112D) | activity, negative = cell killing [1, 4] -10.2% | activity, negative = cell killing [1, 5] -8.99% | activity, negative = cell killing [1, 6] 4.91%

O=C1OC(c2ccc(O)c(S(=O)(=O)O)c2)(c2ccc(O)c(S(=O)(=O)O)c2)c2c(Br)c(Br)c(Br)c(Br)c21
inactive: Potency (PA-1) | outcome (SKOV3) | Potency (Tov-21-G) | Potency (Tov112D) | activity, negative = cell killing [1, 4] -1.68% | activity, negative = cell killing [1, 5] 0.706% | activity, negative = cell killing [1, 6] -10.6% | Potency (astro)

— PubChem BioAssay (NCATS)
